SMN2 splice enh: increases expression of the SMN2 splice variant | HEK293 SMN2-luciferase splicing reporter, luminescence, 30-36 h | Potency, µM (series often up to 46.1 µM), for inactives: top-dose activity change, positive = activation, hits mostly activators | 2.8% of 210,000 active | AID 1458; note: % of control where 0% means no effect; nearly all actives have a fitted effect of over 55% in size
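HEK293 cells carry an SMN2 minigene-luciferase reporter in which exon 7 inclusion puts luciferase in frame. Cells were seeded at 2000 cells/well, attached for 10-12 hours, then exposed to compounds for 30-36 hours at 37C before ONE-Glo luminescence.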
Luc counter: blocks Kinase-Glo luciferase, a counter-screen artifact | Q27757 | Kinase-Glo luciferase, ATP luminescence, 8 min | Potency, µM (top dose mostly 38.3 µM), inactives show top-dose activity change, negative = inhibition, usual class: inhibitors | 0.28% of 200,000 active | AID 1379; note: % is set by controls: 0 for no effect and ±100 for the full control effect; nearly all actives have a fitted effect of over 60% in size
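Luminescence was the read-out, taken after 8-minute incubation at ambient temperature. Luciferase turned over luciferin with 10 uM ATP in imidazole pH 7.2 buffer containing KCl, MgCl2, Tween 20 and BSA.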
Rab9 prom act: activates the Rab9 promoter; AID 485297; Potency, µM (top dose mostly 9.22 µM), without a hit: at the top dose activation, negative = inhibition, hits mostly activators; Huh7 Rab9 promoter-luciferase reporter, luminescence, 24 h; 2.8% of 320,000 active; note: % of control where 0% means no effect; nearly all actives have a fitted effect of over 60% in size
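Quantitative HTS format; Huh7 Rab9-luciferase reporter cells (1500/well) receive compound 2 h post-plating, incubate 24 h at 37 °C, then get luciferase reagent for 10 min before luminescence reading.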
NPC1 prom act: activates the NPC1 promoter; Potency, µM (series often up to 9.22 µM), for the others: at the highest dose activation, most hits filed as activators; 2.4% of 320,000 active; Huh7 NPC1 promoter luciferase reporter, 24 h; note: % of control where 0% means no effect; nearly all actives have a fitted effect of over 60% in size
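Luminescence from an NPC1 promoter-driven luciferase reporter in stably transfected Huh7 cells was measured after 24 h compound treatment at 37 °C, followed by 10 min ambient incubation with luciferase detection reagent.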
ELG1 genotoxic: inducers of genotoxicity in HEK293T ELG1-luciferase cells; HEK293T ELG1-luciferase reporter, luminescence, 16 h; Potency, µM (highest dose often 46 µM), for inactives: top-dose activity change, positive = activation, hits mostly activators; 1.3% of 330,000 active; note: % of control where 0% means no effect; nearly all actives have a fitted effect of over 60% in size
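After overnight (16 hr) compound treatment at 37 °C, ELG1-luciferase HEK293T cells were lysed with ONE-Glo; luminescence quantified 30 min later at room temperature.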
FLuc modulator: counter-screen for miR-21 project: firefly luciferase inhibitors or activators; P08659; purified FLuc, Km substrates, luminescence inhibition; Potency, µM (top dose mostly 57.5 µM), without a hit: at the top dose activity change, negative = inhibition, usual class: inhibitors; 6.9% of 360,000 active;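 note: plate controls were vehicle for no effect and reference inhibitor for full effect; nearly all actives have a fitted effect of over 55% in size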
Target sequence (P08659 whole entry, looked up): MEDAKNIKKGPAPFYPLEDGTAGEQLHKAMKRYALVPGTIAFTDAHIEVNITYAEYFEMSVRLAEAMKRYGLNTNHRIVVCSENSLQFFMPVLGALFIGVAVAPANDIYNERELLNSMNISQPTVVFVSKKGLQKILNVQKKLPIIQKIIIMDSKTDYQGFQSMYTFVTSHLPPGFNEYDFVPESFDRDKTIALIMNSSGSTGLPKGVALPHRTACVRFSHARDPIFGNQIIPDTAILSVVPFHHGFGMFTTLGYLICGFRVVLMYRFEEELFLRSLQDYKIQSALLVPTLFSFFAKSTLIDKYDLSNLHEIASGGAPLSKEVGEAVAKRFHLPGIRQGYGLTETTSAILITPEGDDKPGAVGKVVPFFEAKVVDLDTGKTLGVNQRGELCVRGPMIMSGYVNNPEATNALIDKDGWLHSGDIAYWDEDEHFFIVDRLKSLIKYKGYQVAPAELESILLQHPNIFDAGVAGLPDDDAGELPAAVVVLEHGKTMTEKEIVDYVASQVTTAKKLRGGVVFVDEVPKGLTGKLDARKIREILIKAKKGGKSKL
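Purified P. pyralis luciferase (10nM final) with 10uM D-luciferin and 10uM ATP (Km levels) in 50mM Tris acetate pH 7.5, 10mM Mg acetate, 0.01% Tween-20, 0.05% BSA; qHTS 6-point titration, ~60 µM downward; luminescence read.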
The depositor's hits bear a star; ? = inconclusive; · = not tested or not shown; [ ] = dose if it differs, or a comment. A selection: hits, their analogues and other compounds. The true share with any hit is near 7.3%. Calls come from the whole dose curve; as a rule, active = well fitted curve in the direction sought with a large enough effect; inconclusive = small, poorly fitted or top-dose-only effect, or another doubt; inactive = no such curve, though single readings can be large; an effect the other way counts as inactive or inconclusive. Potency is the fitted concentration of half-maximal effect.

SMILES | SMN2 splice enh | Luc counter | Rab9 prom act | NPC1 prom act | ELG1 genotoxic | FLuc modulator
O=C(NCc1ccc2c(c1)OCO2)c1cc(-c2ccc(Cl)cc2Cl)on1 | -4% | -1% | 0% | 2% | -4% | 12µM*
Cc1oc(-c2ccccc2F)nc1CS(=O)CC(=O)NCc1ccc2c(c1)OCO2 (stereo not drawn) | -8% | -4% | -6% | 0% | 2% | 6%
Cc1cccc(N/N=C2/COC(C)(C)CC2=O)c1 | 18µM* | -1% | 3.2µM* | 3.2µM* | ? | 8.5µM*
CCOC(=O)c1c(C)[nH]c(N=Nc2ccc(OC)cc2)c1C | · | · | ? | 3.5µM* | ? | 7.6µM*
Nc1cc(N)nc(SCC(=O)N2CCc3ccccc32)n1 | ? | -3% | ? | ? | 13% | ?
CCOC(=O)CCCCCCCCCCCCC1C=CCC1 (stereo not drawn) | 2% | 1% | · | · | · | ·
COc1ccc([C@]23Cc4ccccc4C(O2)C2=C(CCCC2=O)O3)cc1 | · | · | 2%[1.84 µM] | -1%[1.84 µM] | · | -2%[11.5 µM]
Fc1ccc(/C=N/NC(=S)Nc2cccnc2)cc1F | -11% | 1% | 2% | 7% | -2% | -3%
CN(C)S(=O)(=O)c1cccc(NC(=O)c2ccc3c(c2)OCCO3)c1 | · | · | ? | 3.2µM* | 0% | 9.5µM*
NC(=O)[C@@H]1CCCN1Cc1nc(Cc2ccccc2F)no1 | · | · | -2% | -3% | -1% | -1%
Cc1ncc(CSc2nccc(=O)[nH]2)c(CO)c1O | · | · | -3% | -1% | 0% | 1%
CN(C)S(=O)(=O)c1ccc2c(c1)/C(=C/c1cc3c([nH]1)CCCC3)C(=O)N2 | 11µM* | -5% | ? | ? | ? | -20%
CC1CCN(c2oc(-c3cccc4ccccc34)nc2C#N)CC1 | 11µM* | 0% | ? | ? | ? | ?
CN(C)S(=O)(=O)c1cccc(C(=O)Nc2cc(Cl)ccc2O)c1 | -13% | -3% | ? | ? | -1% | 13µM*
CCN(C[C@H]1N[C@@](C)(C(=O)OC)[C@H]2C(=O)N(C)C(=O)[C@@H]12)C(=O)Nc1ccccc1 | · | · | · | · | -1% | ·
Cc1cc(OCc2cc(C(=O)N(C)Cc3ccccn3)no2)cc(C)c1Cl | · | · | 4µM* | 4µM* | ? | 12µM*
O=C(COc1ccc(Cl)cc1)NCc1nnc(SCC(=O)N2CCCCCC2)o1 | -34% | 2% | -1% | -3% | 20% | 2%
COc1cccc(NC(=O)c2cccc(OC)c2OC)c1 | 16µM* | -7% | ? | ? | 10µM* | 21µM*
CCNS(=O)(=O)c1ccc(NC(=O)Nc2ccc3c(c2)OCO3)cc1 | · | · | 9% | 13% | 9% | ?
NC(=O)c1ccsc1NC(=O)COc1ccccc1 | 13µM* | -28% | 3.2µM* | ? | 8.9µM* | 12µM*
COc1cccc(NC(=O)c2ccccc2-c2ccccc2C(=O)O)c1 | · | · | 1% | -2% | -2% | 1%
N/C(=N\OC(=O)COc1ccc(Cl)cc1Br)c1cccnc1 | -1% | -2% | 4µM* | 3.2µM* | -11% | 2.7µM*
Fc1ccccc1-c1ccc(/C=N/Nc2nc3ccccc3[nH]2)o1 | 22µM* | ? | 3.5µM* | ? | ? | 0.27µM*
CCOc1ccc2nc(NC(=O)CS(=O)(=O)c3ccccc3)sc2c1 | 6% | -3% | 1% | -1% | 21% | 12µM*
CCN(CC(=O)Nc1ccc(NC(C)=O)cc1)C(=O)c1ccc2c(c1)OCO2 | · | · | 0% | -1% | 1% | -1%
SMILES | SMN2 splice enh | Luc counter | Rab9 prom act | NPC1 prom act | ELG1 genotoxic | FLuc modulator
COc1ccc(NC(=O)CCSc2ccc(C)cc2)cc1 | -5% | -1% | -5% | -1% | 0% | 3%
CCCc1nnc(SCC(=O)N2CCOCC2)n1CCCOC | -11% | -2% | 5% | 2% | -1% | 0%
CCC(C)(C)C1CCc2[nH]nc(C(=O)NC3CCCC3)c2C1 (stereo not drawn) | · | · | 17% | 12% | -4% | -14%
O=C(CN1CCOCC1)Nc1nc2ccc(F)cc2s1 | 4% | 3% | 18% | 18% | ? | -19%
Cc1c(C)c(C)c(S(=O)(=O)n2[nH]c(=O)c(CCO)c2C)c(C)c1C | 7% | -2% | -7% | -3% | 2% | -5%
CCOc1cc(CNc2ccc(N3CCCC3)cc2)cc(Cl)c1OC | -3% | -4% | 20% | 13% | 10% | 27µM*
O=C(O)c1ccc(CSc2nnnn2C2CCCCC2)cc1 | -7% | 1% | 1% | 6% | -2% | 1%
O=C(Nc1cccc(-c2ccc3nncn3n2)c1)C(F)(F)F | · | · | -1% | 1% | 1% | 2%
COc1cc(CNc2ccc(N3CCOCC3)cc2)cc(Br)c1OC | -10% | 5% | 2% | -6% | -5% | -8%
CCc1ccc(C(CC(=O)O)N2Cc3ccccc3C2=O)cc1 (stereo not drawn) | · | · | 3% | -9% | 0% | 0%
O=C1C(C=NCCCN2CCCC2=O)=C(O)c2ccccc21 | ? | 7% | ? | ? | 18µM* | 19µM*
Cc1cc(S(=O)(=O)N2CCCC2)ccc1OCC(=O)NC1CCCC1 | · | -5% | -12% | 0% | -4% | -1%
O=C(Nc1nnc(C23CC4CC(CC(C4)C2)C3)s1)c1ccco1 | 16% | -1% | 1.8µM* | 1.8µM* | 1.2µM* | 2.1µM*
CC(=O)c1sc(NC(=O)c2cccs2)nc1C | · | · | ? | 29% | 14% | 9.5µM*
O=C(COc1ccccc1)N1CCc2ccccc21 | 14µM* | -4% | 1.3µM* | ? | ? | 5.4µM*
C=CC[n+]1c(C)csc1Nc1ccc(C(=O)O)cc1 | 10% | -1% | -7% | -1% | 8% | -18%
CCN(CC)S(=O)(=O)c1cccc(C(=O)Nc2nc3cc4c(cc3s2)OCCO4)c1 | -77% | -3% | -6% | -3% | -18% | 9.5µM*
COc1cccc2cc(CC(=O)c3cc(C)ccc3C)c(=O)oc12 | · | · | 23% | 25% | -3% | 15µM*
CS(=O)(=O)N1CCc2cc(C(=O)NCCc3ccccc3)ccc21 | 13µM* | · | · | · | · | ?
COC(=O)c1c(NC(=O)C2COc3ccccc3O2)sc2c1CCN(C(C)=O)C2 (stereo not drawn) | -32% | -5% | -3% | -2% | 2% | 3%
Cc1cc(NC(=O)CCC(=O)NNC(=O)c2ccc(C(C)(C)C)cc2)no1 | 5% | -10% | 11% | 4% | 8% | 2.4µM*
O=C(Nc1cccc(F)c1)c1ccccc1 | 2% | -6% | ? | ? | 9% | ?
CCCC(=O)n1nc(-c2ccco2)nc1SCc1ccccc1 | ? | 2% | 17% | 13% | 8% | 9.5µM*
CC(=O)c1cccc(S(=O)(=O)N2CCN(c3ccccc3F)CC2)c1 | -35% | -2% | -1% | -7% | -9% | 2%
Cc1[nH]c2ccccc2c1/C=C/c1cc[n+](C)cc1 | -26% | -3% | -43% | -36% | -22% | 2%
